# Assay results reported in PubChem BioAssay AID853 (Columbia University Molecular Screening Center, 2007).
# In all, about 47,000 compounds went through this assay and about 200 (0.43%) were called active. Not shown: some 1% with an inconclusive outcome.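 Rule for the calls: active = inhibition of aggregate fluorescence above about 70%, also judged a hit by eye on the cell image (limit read from the data, passing the limit was not always enough); inconclusive = no rule stated for this call; inactive = not judged a hit on image review.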 Many of the other results were omitted from the sample, so actives are more common in it than they were.
# Assay: clearance of mutant huntingtin inclusions, primary screen, imaging, HeLa Exon1htt(103Q)mCFP, confocal imaging (AID 853);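 note: cells exposed to compound for three days before fixation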
# Settings: aggregate imaging, at 1.5 µM; fraction fluorescence in grains: measured here: aggregate grain fluorescence fraction, stronger effect = lower value; inhibition: stronger effect = higher value, zero = plate's median compound well
Structure (SMILES),fraction fluorescence in grains,inhibition
Cc1nn(Cc2ccc(C(=O)N3N=C(C(F)F)CC3(O)C(F)F)cc2)c(C)c1[N+](=O)[O-] (centres undefined),62.5,-61% (inactive)
COc1ccc(-n2c(SCC(=O)NCc3cccs3)nnc2-c2ccoc2C)cc1,22.6,33.8% (inactive)
CC(Sc1nnc(Cc2ccc([N+](=O)[O-])cc2)o1)C(N)=O (centres undefined),30.7,0.3% (inactive)
N#Cc1c(/N=C/N2CCCC2)oc(-c2ccccc2)c1-c1ccccc1,60.3,-70.7% (inactive)
COc1ccc(OC)c(/C=N/NC(=O)CSc2nnc(C)n2-c2ccccc2)c1,32.4,-7.5% (inactive)
CC1=CC(C)(C)N(C(=O)CSc2nccn2C)c2cc(C)ccc21,13.3,26.1% (inactive)
Cc1cc(C)cc(OCc2nnc(SCC(=O)Nc3ccccc3)o2)c1,15,15.8% (inactive)
COc1ccccc1NC(=O)c1ccc2nc(N3C(=O)CCC3=O)sc2c1,16.5,20.1% (inactive)
Cc1ccc(-c2cnc(NC(=O)CCC(=O)N(C)Cc3ccccc3)n2C)cc1,44.1,-11.1% (inactive)
Cn1sc(NC(=O)c2ccccc2)nc1=O,24.3,-16.8% (inactive)
Fc1cnc(N2CCOCC2)nc1NCc1ccccc1,12.4,35.6% (inactive)
COC(=O)C1C(=O)NCC1c1ccc(OC)cc1 (centres undefined),12,35.5% (inactive)
CCCCCCC12CCC(C(=O)O)(CC1)CC2,16.8,6% (inactive)
CCS(=O)(=O)n1nc(-c2ccccc2)nc1SCc1ccccc1,24.1,-44.5% (inactive)
CC(=O)c1cccc(NC(=O)c2ccncc2)c1,33.8,20.4% (inactive)
O=c1[nH]c2c(c(=O)n1Cc1ccccc1)CCC2,13.3,28.6% (inactive)
COc1nc(NC2CCCCC2)nc(N2CCCCCC2)n1,7.28,62.7% (inactive)
